Several values for one entry are separate records, joined by “and”; a condition that tells them apart may be missing. Equal values may be shown once. Records with an inconclusive call do not appear. A structure can be active in one record and inactive in another. Activity calls are given as the source filed them. The calls were made as follows, unless noted: active = hit-call score of the fitted dose curve at least 0.9, where 1 is the maximum; inconclusive = response in the unintended direction; inactive = score below 0.9.
What was measured:
[1] = ATG_TGFb_CIS: Attagene CIS-FACTORIAL HepG2 Assay for human Transforming Growth Factor (TGF) (AID 2282967; active = hit-call score of the fitted dose curve at least 0.9, where 1 is the maximum; inactive = score below 0.9); details: HepG2 Attagene CIS TGFb reporter, mRNA transcription; actives raise or lower the signal
How it was run: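 Bidirectional fitting relative to DMSO gave the endpoint. Underlying data: reporter mRNA from HepG2 cells carrying transiently transfected cis-regulated reporter constructs, harvested 24 h after dosing and analyzed by RT-PCR and capillary electrophoresis.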

[2] = ATG_VDRE_CIS: Attagene CIS-FACTORIAL HepG2 Assay for human Vitamin D Receptor Element (VDRE) (AID 2282968; active = hit-call score of the fitted dose curve at least 0.9, where 1 is the maximum; inactive = score below 0.9); details: HepG2 VDRE cis-reporter transcription, actives raise or lower the signal
How it was run: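 Cell-based multiplexed reporter format in human liver HepG2 cells, 24 h post-dose. Fluorescence from capillary electrophoresis of reporter cDNA gives the signal, with DMSO as negative control and baseline.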

[3] = biological target: Nuclear receptor subfamily 1 group I member 3 (Homo sapiens) (UniProt Q14994); assay: ATG_CAR_TRANS: Attagene TRANS-FACTORIAL HepG2 Assay for human Constitutive Androstane Receptor (CAR) (AID 2282969); details: HepG2 Attagene TRANS-FACTORIAL CAR reporter;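 also: activators raise reporter mRNA above DMSO so AC50 marks induction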
How it was run: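 HepG2 cells transiently transfected with GAL4-UAS reporter units; TRANS format reads activity of exogenous chimeric NR-Gal4 protein. After 24 h dosing, reporter mRNA quantified by RT-PCR, 6-FAM labelling and capillary electrophoresis; gain of signal fitted against DMSO.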

[4] = biological target: Estrogen receptor (Homo sapiens) (UniProt P03372); assay: ATG_ERa_TRANS: Attagene TRANS-FACTORIAL HepG2 Assay for human Estrogen Receptor alpha (ERa) (AID 2282970); details: HepG2 Attagene TRANS ERa GAL4 reporter, mRNA
How it was run: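 Human liver HepG2, transient transfection of multiple GAL4-UAS reporter units; TRANS format (exogenous NR-Gal4 chimera). 24 h dosing. Readout: reporter mRNA, RT-PCR, 6-FAM primer extension, HpaI digest, capillary electrophoresis. Positive direction vs DMSO.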

[5] = biological target: X-box-binding protein 1 (Homo sapiens) (UniProt P17861); assay: ATG_Xbp1_CIS: Attagene CIS-FACTORIAL HepG2 Assay for human X-box Binding Protein 1 (XBP1) (AID 2282972; active = hit-call score of the fitted dose curve at least 0.9, where 1 is the maximum; inactive = score below 0.9); details: HepG2 XBP1 cis-element reporter, Attagene multiplex; actives raise or lower the signal
How it was run: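 After a 24-hour chemical exposure of HepG2 cells carrying cis-regulated reporters, reporter mRNA levels are assessed. Quantification uses RT-PCR, 6-FAM labelling and capillary electrophoresis. Gain- or loss-of-signal is fitted against DMSO.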

[6] = ATG_GAL4_TRANS: Attagene TRANS-FACTORIAL HepG2 Assay for GAL4 (Internal Marker) (AID 2282976); details: HepG2 Attagene TRANS GAL4 internal marker reporter
How it was run: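 First, HepG2 cells were transfected with reporter units under GAL4-UAS control. Next, they were treated with chemical for 24 h. Finally, RNA was reverse-transcribed, PCR-amplified, FAM-labelled and resolved by capillary electrophoresis, with induction scored against DMSO.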

[7] = biological target: Hepatocyte nuclear factor 4-alpha (Homo sapiens) (UniProt P41235); assay: ATG_HNF4a_TRANS: Attagene TRANS-FACTORIAL HepG2 Assay for human Hepatocyte Nuclear Factor 4 alpha (HNF4a) (AID 2282982); details: HepG2 HNF4a transactivation reporter, mRNA readout
How it was run: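 Gain-of-signal mRNA induction, relative to DMSO vehicle, was read after 24 h compound treatment of HepG2 cells bearing transfected GAL4-UAS reporters. Detection used RT-PCR, 6-FAM primer extension and capillary electrophoresis.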

[8] = ATG_M_06_TRANS: Attagene TRANS-FACTORIAL HepG2 Assay for M06 Transcription Factor (Internal Marker) (AID 2282983); details: HepG2 Attagene TRANS M06 internal marker reporter
How it was run: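 Transfect HepG2 with MRTUs → dose compounds 24 h → isolate RNA, oligo(dT) RT → PCR with reporter primers → 6-FAM primer extension → HpaI digest → CE fragment analysis. Positive direction vs DMSO.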

[9] = ATG_M_32_TRANS: Attagene TRANS-FACTORIAL HepG2 Assay for M32 Transcription Factor (Internal Marker) (AID 2282984); details: HepG2 Attagene TRANS M32 internal marker reporter;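 also: transcript level of a background control reporter unit measured by RT-PCR and capillary electrophoresis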
How it was run: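 Capillary electrophoresis of 6-FAM-labelled reporter fragments gives the signal; data fitted for gain over DMSO negative control. Source: HepG2 cells bearing transient multiple reporter transcription units, 24 h exposure.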

[10] = biological target: Transcriptional activator Myb (Homo sapiens) (UniProt P10242); assay: ATG_Myb_CIS: Attagene CIS-FACTORIAL HepG2 Assay for human Myeloblastosis (Myb) Proto-Oncogene Transcription Factor (AID 2282986; active = hit-call score of the fitted dose curve at least 0.9, where 1 is the maximum; inactive = score below 0.9); details: HepG2 Attagene CIS-FACTORIAL Myb reporter transcription; actives raise or lower the signal
How it was run: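 HepG2, transient MRTU transfection (cis-element promoters, endogenous TF activity), 24 h compound exposure. Readout: reporter mRNA via RT-PCR, 6-FAM labeling, HpaI digest, capillary electrophoresis. Gain/loss fit vs DMSO.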

[11] = biological target: Nuclear respiratory factor 1 (Homo sapiens) (UniProt Q16656); assay: ATG_NRF1_CIS: Attagene CIS-FACTORIAL HepG2 Assay for human Nuclear Respiratory Factor 1 (NRF1) Orphan Gene (AID 2282987; active = hit-call score of the fitted dose curve at least 0.9, where 1 is the maximum; inactive = score below 0.9); details: HepG2 NRF1 cis-element reporter, Attagene multiplex; actives raise or lower the signal
How it was run: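 Endogenous NRF1-driven reporter transcription measured in transiently transfected human HepG2 liver cells. Readout: reporter mRNA by RT-PCR and capillary electrophoresis with fluorescence detection, 24 h post-dosing. Gain or loss of signal fitted relative to DMSO baseline.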

[12] = ATG_M_19_TRANS: Attagene TRANS-FACTORIAL HepG2 Assay for M19 Transcription Factor (Internal Marker) (AID 2282974); details: HepG2 Attagene TRANS-FACTORIAL M19 internal marker reporter
How it was run: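 24 h chemical exposure of transiently transfected HepG2 (MRTU library). RNA → oligo(dT) RT → PCR → 6-FAM labelling → HpaI cut → CE fluorescence. Positive-direction fit vs DMSO baseline; background internal-marker readout.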

[13] = biological target: Oxysterols receptor LXR-alpha (Homo sapiens) (UniProt Q13133); assay: ATG_LXRa_TRANS: Attagene TRANS-FACTORIAL HepG2 Assay for human Liver X Receptor alpha (LXRa) (AID 2282980); details: HepG2 Attagene TRANS reporter, LXRa transactivation
How it was run: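 Transfect HepG2 with GAL4-UAS multiplex reporter constructs (TRANS format, chimeric receptor-GAL4); treat 24 h; extract RNA, reverse-transcribe, PCR-amplify, FAM-label, HpaI-digest; resolve fragments by capillary electrophoresis. Upward response vs DMSO.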

[14] = biological target: Oxysterols receptor LXR-beta (Homo sapiens) (UniProt P55055); assay: ATG_LXRb_TRANS: Attagene TRANS-FACTORIAL HepG2 Assay for human Liver X Receptor beta (LXRb) (AID 2282981); details: HepG2 Attagene TRANS GAL4-LXRb reporter, mRNA
How it was run: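 Gain-of-signal mRNA reporter endpoint, DMSO as negative control. Transiently transfected HepG2 cells carrying the NR-Gal4 chimera and GAL4-UAS reporter units were treated 24 h; transcripts quantified by RT-PCR and capillary electrophoresis fluorescence.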

[15] = biological target: Steroid hormone receptor ERR1 (Homo sapiens) (UniProt P11474); assay: ATG_ERRa_TRANS: Attagene TRANS-FACTORIAL HepG2 Assay for human Estrogen-Related Receptor alpha (ERRa) (AID 2282971); details: HepG2 Attagene TRANS reporter, ERRa transactivation
How it was run: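 Reporter transcript induction was quantified by RT-PCR and capillary electrophoresis of FAM-labelled, HpaI-cut products after 24 h treatment of HepG2 cells carrying transiently transfected GAL4-UAS reporter units and an exogenous ERRa-Gal4 fusion; activity scored as increase over DMSO.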

[16] = biological target: Nuclear receptor subfamily 4 group A member 2 (Homo sapiens) (UniProt P43354); assay: ATG_NURR1_TRANS: Attagene TRANS-FACTORIAL HepG2 Assay for human Nuclear Receptor Related Protein 1 (NURR1) (AID 2282985); details: HepG2 Attagene TRANS reporter, mRNA readout
How it was run: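 HepG2 / transient MRTU transfection / 24 h compound exposure / RT-PCR + CE fluorescence of reporter mRNA / gain-of-signal vs DMSO.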

[17] = biological target: Glucocorticoid receptor (Homo sapiens) (UniProt P04150); assay: ATG_GR_TRANS: Attagene TRANS-FACTORIAL HepG2 Assay for human Glucocorticoid Receptor (GR) (AID 2282978); details: HepG2 Attagene TRANS GR reporter, mRNA transcription;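 also: activators score as hits since higher reporter transcript over DMSO is fitted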
How it was run: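 Transient MRTU transfection of HepG2 (GAL4-UAS reporters, exogenous NR-GAL4 chimeras), 24 h dosing. Readout: reporter transcript via RT-PCR + capillary electrophoresis fluorescence. Positive direction vs DMSO baseline.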

[18] = biological target: Bile acid receptor (Homo sapiens) (UniProt Q96RI1); assay: ATG_FXR_TRANS: Attagene TRANS-FACTORIAL HepG2 Assay for Farnesoid X Receptor (FXR) (AID 2282979); details: HepG2 Attagene TRANS FXR-GAL4 reporter transcription;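 also: hits raise reporter mRNA above DMSO so AC50 marks FXR activation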
How it was run: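 Transient transfection of HepG2 with multiplexed GAL4-UAS reporter units; exogenous FXR-GAL4 chimera. Dose 24 h → TriZol RNA → oligo(dT) RT → PCR, 6-FAM primer extension, HpaI cut → CE. Gain vs DMSO.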

Measured: AC50

Glucocorticoid receptor (Homo sapiens), sequence (P04150 whole entry, looked up, the tested form may be a part): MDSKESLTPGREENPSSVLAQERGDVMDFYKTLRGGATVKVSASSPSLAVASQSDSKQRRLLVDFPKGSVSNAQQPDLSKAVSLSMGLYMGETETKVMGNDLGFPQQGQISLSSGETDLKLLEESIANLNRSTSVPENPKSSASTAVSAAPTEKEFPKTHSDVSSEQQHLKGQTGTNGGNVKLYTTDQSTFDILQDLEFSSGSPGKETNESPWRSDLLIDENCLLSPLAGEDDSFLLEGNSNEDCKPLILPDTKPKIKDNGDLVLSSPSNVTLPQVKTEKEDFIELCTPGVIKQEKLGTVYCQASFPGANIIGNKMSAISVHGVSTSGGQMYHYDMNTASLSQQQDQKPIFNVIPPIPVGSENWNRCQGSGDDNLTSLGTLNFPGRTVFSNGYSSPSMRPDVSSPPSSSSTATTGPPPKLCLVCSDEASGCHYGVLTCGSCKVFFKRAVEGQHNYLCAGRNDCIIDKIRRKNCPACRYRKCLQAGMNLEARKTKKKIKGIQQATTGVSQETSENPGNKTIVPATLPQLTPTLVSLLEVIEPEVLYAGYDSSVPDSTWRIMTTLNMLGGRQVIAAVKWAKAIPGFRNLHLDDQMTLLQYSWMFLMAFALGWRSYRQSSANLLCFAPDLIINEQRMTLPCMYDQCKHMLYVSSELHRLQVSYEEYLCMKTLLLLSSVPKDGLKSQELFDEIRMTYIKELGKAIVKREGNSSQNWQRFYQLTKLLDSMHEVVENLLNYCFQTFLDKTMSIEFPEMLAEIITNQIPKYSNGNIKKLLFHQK
Hepatocyte nuclear factor 4-alpha (Homo sapiens), sequence (P41235 whole entry, looked up, the tested form may be a part): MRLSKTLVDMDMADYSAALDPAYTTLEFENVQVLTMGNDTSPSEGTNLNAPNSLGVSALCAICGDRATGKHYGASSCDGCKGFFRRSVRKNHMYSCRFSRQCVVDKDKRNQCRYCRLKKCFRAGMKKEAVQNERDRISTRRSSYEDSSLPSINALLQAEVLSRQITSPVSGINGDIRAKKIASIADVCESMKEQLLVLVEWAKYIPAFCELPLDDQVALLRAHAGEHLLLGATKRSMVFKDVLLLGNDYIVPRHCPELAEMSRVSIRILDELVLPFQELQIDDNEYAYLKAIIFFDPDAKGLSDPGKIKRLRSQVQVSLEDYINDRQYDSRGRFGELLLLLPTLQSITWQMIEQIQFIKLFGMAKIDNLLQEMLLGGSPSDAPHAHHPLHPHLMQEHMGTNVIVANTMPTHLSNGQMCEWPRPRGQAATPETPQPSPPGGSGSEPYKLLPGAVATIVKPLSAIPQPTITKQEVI
Estrogen receptor (Homo sapiens), sequence (P03372 whole entry, looked up, the tested form may be a part): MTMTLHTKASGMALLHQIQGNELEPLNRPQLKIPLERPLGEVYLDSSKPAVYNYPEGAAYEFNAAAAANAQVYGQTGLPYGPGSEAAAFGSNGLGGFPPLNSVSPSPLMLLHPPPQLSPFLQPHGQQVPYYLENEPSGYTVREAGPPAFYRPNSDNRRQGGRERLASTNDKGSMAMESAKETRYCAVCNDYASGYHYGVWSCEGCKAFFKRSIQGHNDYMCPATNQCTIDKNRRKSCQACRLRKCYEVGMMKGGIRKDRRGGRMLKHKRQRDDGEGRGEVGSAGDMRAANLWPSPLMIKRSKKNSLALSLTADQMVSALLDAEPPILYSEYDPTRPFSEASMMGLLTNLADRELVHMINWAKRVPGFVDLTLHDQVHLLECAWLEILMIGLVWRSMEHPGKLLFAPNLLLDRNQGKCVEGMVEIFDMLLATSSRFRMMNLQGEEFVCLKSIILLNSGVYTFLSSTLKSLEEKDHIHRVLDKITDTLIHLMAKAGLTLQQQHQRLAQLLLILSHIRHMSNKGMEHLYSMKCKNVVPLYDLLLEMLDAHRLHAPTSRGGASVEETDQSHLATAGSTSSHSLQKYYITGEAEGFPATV
Nuclear receptor subfamily 1 group I member 3 (Homo sapiens), sequence (Q14994 whole entry, looked up, the tested form may be a part): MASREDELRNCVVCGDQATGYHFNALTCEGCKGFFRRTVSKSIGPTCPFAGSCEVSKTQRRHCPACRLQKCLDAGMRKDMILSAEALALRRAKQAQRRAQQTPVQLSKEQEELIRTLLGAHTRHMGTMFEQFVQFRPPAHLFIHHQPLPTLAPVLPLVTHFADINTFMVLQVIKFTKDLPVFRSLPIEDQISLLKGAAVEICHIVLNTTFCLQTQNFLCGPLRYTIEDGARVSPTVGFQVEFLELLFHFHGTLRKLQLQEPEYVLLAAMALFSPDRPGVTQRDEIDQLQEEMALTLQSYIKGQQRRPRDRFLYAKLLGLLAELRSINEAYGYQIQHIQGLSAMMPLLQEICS
Nuclear receptor subfamily 4 group A member 2 (Homo sapiens), sequence (P43354 whole entry, looked up): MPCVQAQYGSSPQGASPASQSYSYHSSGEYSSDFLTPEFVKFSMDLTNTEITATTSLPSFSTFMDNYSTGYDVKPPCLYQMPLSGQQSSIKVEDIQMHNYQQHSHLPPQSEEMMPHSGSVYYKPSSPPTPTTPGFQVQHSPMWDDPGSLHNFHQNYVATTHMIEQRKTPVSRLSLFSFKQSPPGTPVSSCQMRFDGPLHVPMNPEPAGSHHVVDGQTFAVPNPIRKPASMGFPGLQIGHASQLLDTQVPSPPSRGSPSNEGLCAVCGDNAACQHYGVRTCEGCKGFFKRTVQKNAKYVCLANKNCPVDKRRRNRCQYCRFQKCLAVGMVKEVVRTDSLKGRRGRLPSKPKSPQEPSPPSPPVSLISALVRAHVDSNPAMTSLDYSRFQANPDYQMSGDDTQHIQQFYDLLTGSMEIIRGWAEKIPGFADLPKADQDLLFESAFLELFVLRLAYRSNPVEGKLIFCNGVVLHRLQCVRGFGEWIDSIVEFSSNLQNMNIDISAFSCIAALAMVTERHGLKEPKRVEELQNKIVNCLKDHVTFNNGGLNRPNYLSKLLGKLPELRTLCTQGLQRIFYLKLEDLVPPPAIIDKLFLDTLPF
X-box-binding protein 1 (Homo sapiens), sequence (P17861 whole entry, looked up): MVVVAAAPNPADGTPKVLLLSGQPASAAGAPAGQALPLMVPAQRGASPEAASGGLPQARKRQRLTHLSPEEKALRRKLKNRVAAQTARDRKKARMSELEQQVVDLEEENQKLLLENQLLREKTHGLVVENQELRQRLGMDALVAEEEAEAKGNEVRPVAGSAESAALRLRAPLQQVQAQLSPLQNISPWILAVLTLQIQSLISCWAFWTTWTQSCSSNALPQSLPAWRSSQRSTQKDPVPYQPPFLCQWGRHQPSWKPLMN
Steroid hormone receptor ERR1 (Homo sapiens), sequence (P11474 whole entry, looked up, the tested form may be a part): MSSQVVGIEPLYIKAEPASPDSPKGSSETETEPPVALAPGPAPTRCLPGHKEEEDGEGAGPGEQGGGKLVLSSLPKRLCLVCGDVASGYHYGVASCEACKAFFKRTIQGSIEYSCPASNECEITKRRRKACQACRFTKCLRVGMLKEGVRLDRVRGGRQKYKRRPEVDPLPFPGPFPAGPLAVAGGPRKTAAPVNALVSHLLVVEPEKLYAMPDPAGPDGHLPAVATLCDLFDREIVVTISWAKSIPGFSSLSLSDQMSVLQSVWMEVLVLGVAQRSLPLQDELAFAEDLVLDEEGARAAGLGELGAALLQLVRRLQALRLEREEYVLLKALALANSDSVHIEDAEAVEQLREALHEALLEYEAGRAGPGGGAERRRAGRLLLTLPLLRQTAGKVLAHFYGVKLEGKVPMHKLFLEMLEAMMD
Nuclear respiratory factor 1 (Homo sapiens), sequence (Q16656 whole entry, looked up): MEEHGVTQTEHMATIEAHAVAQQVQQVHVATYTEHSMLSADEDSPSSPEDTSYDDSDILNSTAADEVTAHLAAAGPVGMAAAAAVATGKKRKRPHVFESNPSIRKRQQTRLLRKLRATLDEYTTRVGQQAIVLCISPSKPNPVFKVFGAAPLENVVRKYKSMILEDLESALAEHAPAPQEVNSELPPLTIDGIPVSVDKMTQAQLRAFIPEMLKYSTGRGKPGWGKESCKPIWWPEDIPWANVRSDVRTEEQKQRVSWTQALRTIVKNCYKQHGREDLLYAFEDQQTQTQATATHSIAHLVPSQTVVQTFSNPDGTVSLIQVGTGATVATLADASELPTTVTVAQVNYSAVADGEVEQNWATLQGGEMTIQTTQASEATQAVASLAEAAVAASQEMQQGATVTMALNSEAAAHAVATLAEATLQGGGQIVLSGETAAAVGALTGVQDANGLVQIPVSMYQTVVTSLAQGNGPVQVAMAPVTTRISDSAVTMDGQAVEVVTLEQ
Transcriptional activator Myb (Homo sapiens), sequence (P10242 whole entry, looked up): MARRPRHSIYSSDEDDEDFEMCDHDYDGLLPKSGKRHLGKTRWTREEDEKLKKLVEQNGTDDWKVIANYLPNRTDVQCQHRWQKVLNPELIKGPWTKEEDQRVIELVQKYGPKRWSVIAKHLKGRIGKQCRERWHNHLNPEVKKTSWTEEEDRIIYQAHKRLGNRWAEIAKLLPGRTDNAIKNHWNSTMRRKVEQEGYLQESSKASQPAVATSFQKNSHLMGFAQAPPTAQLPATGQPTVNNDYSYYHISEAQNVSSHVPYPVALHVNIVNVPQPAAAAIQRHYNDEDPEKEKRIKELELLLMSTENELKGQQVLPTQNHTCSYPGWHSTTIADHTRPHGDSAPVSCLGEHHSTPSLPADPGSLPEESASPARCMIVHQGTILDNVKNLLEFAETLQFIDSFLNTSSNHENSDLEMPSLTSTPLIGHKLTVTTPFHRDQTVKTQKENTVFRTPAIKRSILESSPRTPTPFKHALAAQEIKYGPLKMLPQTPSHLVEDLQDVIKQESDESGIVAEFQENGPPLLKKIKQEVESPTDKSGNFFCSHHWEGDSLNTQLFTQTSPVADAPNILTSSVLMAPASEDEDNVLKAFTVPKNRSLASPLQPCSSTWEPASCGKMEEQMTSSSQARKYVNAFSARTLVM

COc1cc(OC)nc(NC(=O)NS(=O)(=O)c2ncccc2C(=O)N(C)C)n1
active: [4] 77.8 µM
not listed: [12] | [13] | [14] | [15] | [16] | [17] | [18]
inactive: all other assays above

CCc1ccccc1N
not listed: [8] | [15] | [16] | [17] | [18]
inactive: all other assays above

CCOP(=S)(OCC)Oc1ccc(S(C)=O)cc1 (stereo unspecified)
active: [2] 31.2 µM
inactive: [1] | [3] | [4] | [5] | [12] | [13] | [14] | [10] | [11]

COc1cc(-c2ccc(N)c(OC)c2)ccc1N
active: [2] 27.8 µM and 31 µM | [5] 27.7 µM and 33.6 µM
not listed: [4] | [6] | [9] | [13] | [17] | [18]
inactive: all other assays above

COC(=O)Cc1ccccc1
not listed: [4] | [6] | [7] | [14] | [15] | [18]
inactive: all other assays above

CCC(=O)c1ccccc1
inactive: [1] | [2] | [3] | [4] | [5] | [6] | [18] | [8] | [9] | [11]

Nc1cccc(Cl)c1
active: [1] 739 nM
not listed: [6] | [7] | [8] | [13] | [17] | [18]
inactive: all other assays above

OCc1ccco1
inactive: [1] | [2] | [3] | [4] | [5] | [13] | [7] | [8] | [11]

C[C@]12CCC(=O)C[C@@H]1CC[C@@H]1[C@@H]2CC[C@]2(C)[C@@H](O)CC[C@@H]12
active: [1] 123 µM and 99.6 µM
inactive: [1] | [15] | [5] | [12] | [17] | [13] | [14] | [8] | [9] | [10] | [11]

O=C(Nc1ccc2[nH]ccc2c1)c1cc2cc(F)ccc2n1Cc1cccc(F)c1
active: [2] 11 µM | [5] 14.1 µM
not listed: [8] | [13] | [14] | [15] | [17]
inactive: all other assays above

CC(C)c1cccc(C(C)C)c1O
not listed: [6] | [7] | [13] | [15] | [17] | [18]
inactive: all other assays above

— PubChem BioAssay (EPA / NIEHS)
